Measured values reported in the supplement of paper PMC8007513.
Where a name gives a salt, the structure may show the parent alone. ± gives the standard error. Out of some 1,300 compounds screened, about 75 (6%) showed an effect of 50% or more. Only a selection was taken, and strong results are over-represented in it overall.

Tested on: Trichoderma virens ATCC 9645
Assay: growth yield (OD600) relative to untreated control; higher = less growth inhibition
Details: compound concentration: 100 uM
Outline: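 For each 96-well plate, 100 μl aliquots were prepared with Trichoderma virens ATCC 9645 spores suspended at 15,000 spores ml^−1 in potato dextrose broth. The spores had been harvested from potato dextrose agar plates after 7 days. Library compounds were present at 100 μM final, some wells also receiving a biocide at 200 ng ml^−1, and plates were grown at 30 °C with OD600 read on a BioTek EL800 at 40 h and 72 h. Reported growth, relative to the control lacking both agents, is the mean of duplicate screens.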

Row | SMILES | growth yield (40 h) [%] | growth yield (72 h) [%]
1 | NCc1ccc(S(N)(=O)=O)cc1 [Mafenide hydrochloride] | 107 ± 2.5 | 111 ± 4.2
2 | CCCCCCCCCCCCCCCC[N+](C)(C)CCN(Cc1ccc(OC)cc1)c1ncccn1 [Thonzonium bromide] | 0 | 0
3 | O=C(O)/C=C/c1ccc(Cn2ccnc2)cc1 [Ozagrel hydrochloride] | 110 ± 9.5 | 106 ± 5.1
4 | Nc1nc2c(ncn2COC(CO)CO)c(=O)[nH]1 [Ganciclovir] | 106 ± 4.3 | 103 ± 4
5 | COc1ccc2[nH]c([S+]([O-])Cc3ncc(C)c(OC)c3C)nc2n1 (stereo not drawn) [Tenatoprazole] | 98.8 ± 4.8 | 102 ± 1.6
6 | CC(C)CC(=O)N[C@H](C(=O)N[C@H](C(=O)N[C@@H](CC(C)C)[C@@H](O)CC(=O)N[C@@H](C)C(=O)N[C@@H](CC(C)C)[C@@H](O)CC(=O)O)C(C)C)C(C)C [Pepstatin A] | 106 ± 5.4 | 102 ± 7.8
7 | CCCOc1ccc2[nH]c(NC(=O)OC)nc2c1 [Oxibendazol] | 16.4 ± 3.6 | 74.6 ± 3.5
8 | CC(=O)Nc1c(I)c(C(=O)N[C@H]2C(O)O[C@H](CO)[C@@H](O)[C@@H]2O)c(I)c(N(C)C(C)=O)c1I (stereo partly drawn) [Metrizamide] | 102 ± 13 | 105 ± 12
9 | O=P(O)(O)C(O)(Cn1ccnc1)P(=O)(O)O [Zoledronic acid hydrate] | 108 ± 4.5 | 109 ± 1.6
10 | CSc1ccc2c(c1)N(CCC1CCCCN1C)c1ccccc1S2 (stereo not drawn) [Thioridazine hydrochloride] | 53.8 ± 6.2 | 83 ± 2.6
11 | CCOC(=O)C1=C(COCCN)NC(C)=C(C(=O)OC)C1c1ccccc1Cl (stereo not drawn) [Amlodipine] | 105 ± 12 | 113 ± 11
12 | CC(=O)Nc1ccc(CC(=O)O)cc1 [Actarit] | 106 ± 5.4 | 102 ± 3.4
13 | CCOC(=O)[C@H](CCc1ccccc1)N[C@@H](C)C(=O)N1Cc2ccccc2C[C@H]1C(=O)O [Quinapril hydrochloride] | 98.8 ± 3.8 | 98.1 ± 1.1
14 | Nc1ccc(C(=O)O)c(O)c1 [4-aminosalicylic acid] | 93.1 | 89.36 ± 0.42
15 | COc1ccc(C(=O)c2ccccc2)c(O)c1 [Oxybenzone] | 53.8 ± 4.3 | 62.9
16 | CN(C)CC/C=C1/c2ccccc2Sc2ccc(Cl)cc21 [Chlorprothixene hydrochloride] | 70.5 ± 6.3 | 90.8 ± 2.7
17 | c1ccc2c(CC3=NCCN3)cccc2c1 [Naphazoline hydrochloride] | 101 ± 2.4 | 100
18 | CN(Cc1ccc(C(C)(C)C)cc1)Cc1cccc2ccccc12 [Butenafine Hydrochloride] | 2.06 ± 1.4 | 1.99 ± 1.1
19 | CSc1ccc2c(c1)C(N1CCN(C)CC1)Cc1ccccc1S2 (stereo not drawn) [Methiothepin maleate] | 43.5 ± 3.5 | 75.4 ± 3.2
20 | Clc1ccc(C(Cn2ccnc2)OCc2csc3c(Cl)cccc23)c(Cl)c1 (stereo not drawn) [Sertaconazole nitrate] | 3.81 | 2.73
21 | Nc1ccccc1S(N)(=O)=O [2-Aminobenzenesulfonamide] | 93.7 ± 1.6 | 94.39 ± 0.63
22 | C#Cc1cccc(Nc2ncnc3cc(OCCOC)c(OCCOC)cc23)c1 [Erlotinib] | 108 | 105

Row | SMILES | growth yield (40 h) [%] | growth yield (72 h) [%]
23 | N[C@H]1CONC1=O [(S)-(-)-Cycloserine] | 104 ± 3.3 | 96.8 ± 3
24 | CC(=O)N[C@@H](CC(=O)N[C@@H](CCC(=O)O)C(=O)O)C(=O)O [Spaglumic acid] | 101 ± 3.5 | 99.5 ± 1.4
25 | CN1[C@@H]2CC[C@H]1C[C@@H](OC(=O)c1c[nH]c3ccccc13)C2 [Tropisetron hydrochloride] | 104 ± 10 | 104 ± 8.6
26 | O=C(NCCO[N+](=O)[O-])c1cccnc1 [Nicorandil] | 102.9 ± 0.32 | 102 ± 4.2
27 | CCCCOc1ccc(CC(=O)NO)cc1 [Bufexamac] | 94.2 ± 1.1 | 88.1 ± 2.9
28 | O=C1OCCN1/N=C/c1ccc([N+](=O)[O-])o1 [Furazolidone] | 84.3 ± 7.2 | 87.7 ± 5.9
29 | C[C@H](Cc1cc2c(c(C(N)=O)c1)N(CCCO)CC2)NCCOc1ccccc1OCC(F)(F)F [Silodosin] | 105 | 100 ± 2.3
30 | NC[C@@H]1O[C@H](O[C@H]2[C@@H](O)[C@H](O[C@@H]3[C@@H](O)[C@H](N)C[C@H](N)[C@H]3O[C@H]3O[C@H](CO)[C@@H](O)[C@H](O)[C@H]3N)O[C@@H]2CO)[C@H](N)[C@@H](O)[C@@H]1O [Paromomycin sulfate] | 102.6 ± 0.32 | 96.59 ± 0.32
31 | O=C1NCCN1CCN1CCC(c2cn(-c3ccc(F)cc3)c3ccc(Cl)cc23)CC1 [Sertindole] | 34.5 ± 20 | 111 ± 2.4
32 | CC(C(=O)O)c1cccc(Oc2ccccc2)c1 (stereo not drawn) [Fenoprofen calcium salt dihydrate] | 97.5 ± 10 | 97.7 ± 13
33 | CC(C)[C@H](N)C(=O)OCCOCn1cnc2c(=O)nc(N)[nH]c21 [Valacyclovir hydrochloride] | 102 | 103
34 | CN(C)CCn1nnnc1SCC1=C(C(=O)O)N2C(=O)[C@@H](NC(=O)Cc3csc(N)n3)[C@H]2SC1 [Cefotiam hydrochloride] | 102 ± 1.4 | 102.2 ± 0.73
35 | CN(C)CCOC(=O)COc1ccc(Cl)cc1 [Meclofenoxate hydrochloride] | 95.1 ± 2.1 | 92.1 ± 3.6
36 | CCN(CC)C(=S)SSC(=S)N(CC)CC [Disulfiram] | 27.2 ± 17 | 67.8 ± 12
37 | C=CCOC(Cn1ccnc1)c1ccc(Cl)cc1Cl (stereo not drawn) [Enilconazole] | 3.49 | 3.04 ± 0.32
38 | CN[C@@H]1[C@H](O[C@H]2[C@H](O[C@H]3[C@H](O)[C@@H](O)[C@H](NC(=N)N)[C@@H](O)[C@@H]3NC(=N)N)O[C@@H](C)[C@]2(O)CO)O[C@@H](CO)[C@H](O)[C@H]1O [Dihydrostreptomycin sulfate] | 96.9 | 98
39 | NS(=O)(=O)c1cc2c(cc1C(F)(F)F)NCNS2(=O)=O [Hydroflumethiazide] | 102 ± 2.4 | 100 ± 3.1
40 | C/C(=C(\CCOP(=O)(O)O)SC(=O)c1ccccc1)N(C=O)Cc1cnc(C)nc1N [Benfotiamine] | 99.75 ± 0.64 | 96.38 ± 0.1
41 | CN(C/C=C/C#CC(C)(C)C)Cc1cccc2ccccc12 [Terbinafine] | 2.7 ± 0.16 | 2.52
42 | CC[C@H]1OC(=O)[C@H](C)[C@@H](O[C@H]2C[C@@](C)(OC)[C@@H](O)[C@H](C)O2)[C@H](C)[C@@H](O[C@@H]2O[C@H](C)C[C@H](N(C)C)[C@H]2O)[C@](C)(O)C[C@@H](C)/C(=N\OCOCCOC)[C@H](C)[C@@H](O)[C@]1(C)O [Roxithromycin] | 97.85 ± 0.64 | 96.7 ± 1.5
43 | C=CCN1CCCC1CNC(=O)c1cc2nn[nH]c2cc1OC (stereo not drawn) [Alizapride hydrochloride] | 108 ± 4.3 | 109 ± 2.7
44 | O=C(O[C@@H]1C[C@@H]2C[C@H]3C[C@H](C1)N2CC3=O)c1c[nH]c2ccccc12 [Dolasetron mesilate] | 106 ± 3.3 | 104 ± 1.9

Row | SMILES | growth yield (40 h) [%] | growth yield (72 h) [%]
45 | CCCCC[C@H](O)/C=C/[C@H]1[C@H](O)CC(=O)[C@@H]1CCCCCCC(=O)O [Alprostadil] | 107 ± 8.4 | 101 ± 6.2
46 | CCOC(=O)c1ccc(OC(=O)CCCCCNC(=N)N)cc1 [Gabexate mesilate] | 76.6 ± 4.5 | 76 ± 3.7
47 | O=C(NCC(O)CO)c1c(I)c(C(=O)NCC(O)CO)c(I)c(N(CCO)C(=O)CO)c1I (stereo not drawn) [Ioversol] | 101 ± 5.4 | 98.1 ± 2.8
48 | CCN(CC)CCN[C@@H](C(=O)OCCC(C)C)c1ccccc1 [Camylofine chlorhydrate] | 104 ± 1.8 | 102 ± 1.5
49 | Nc1nc(=O)c2c([nH]1)NC[C@@H](CNc1ccc(C(=O)N[C@@H](CCC(=O)O)C(=O)O)cc1)N2C=O [Folinic acid calcium salt] | 99.8 ± 2.5 | 92 ± 4.1
50 | OC(CCN1CCCCC1)(c1ccccc1)C1CC2C=CC1C2 (stereo not drawn) [Biperiden hydrochloride] | 104 ± 2.9 | 105 ± 1.9
51 | O=C(O)[C@H]1/C(=C/CO)O[C@@H]2CC(=O)N21 [Clavulanate potassium salt] | 95.5 ± 2.4 | 87.9 ± 3.4
52 | CN(C)/N=N/c1[nH]cnc1C(N)=O [Dacarbazine] | 95.6 ± 1.9 | 98 ± 3.4
53 | CCC[C@H](N[C@@H](C)C(=O)N1[C@H](C(=O)O)C[C@@H]2CCCC[C@@H]21)C(=O)OCC [Perindopril] | 101 ± 3.5 | 96.9 ± 2.5
54 | CCCCNc1c(C(=O)OCC)c(C)nc2c1cnn2CC [Tracazolate hydrochloride] | 38.1 ± 16 | 60.5 ± 13
55 | CC(=O)N(CC(O)CO)c1c(I)c(C(=O)NCC(O)CO)c(I)c(C(=O)NCC(O)CO)c1I (stereo not drawn) [Iohexol] | 103 ± 1.3 | 106 ± 1.1
56 | N[C@@H](C(=O)N[C@@H]1C(=O)N2C(C(=O)O)=C(Cl)CS[C@H]12)c1ccccc1 [Cefaclor hydrate] | 96.1 ± 4.6 | 96.9 ± 4.2
57 | O=C(Nc1ccc([N+](=O)[O-])cc1Cl)c1cc(Cl)ccc1O [Niclosamide] | 96.1 ± 0.16 | 96.59 ± 0.1
58 | O=C(O)COC(=O)Cc1ccccc1Nc1c(Cl)cccc1Cl [Aceclofenac] | 94.2 ± 2.1 | 95.02 ± 0.42
59 | CCCCC(CC)CNC(=N)NC(=N)NCCCCCCNC(=N)NC(=N)NCC(CC)CCCC (stereo not drawn) [Alexidine dihydrochloride] | 1.91 ± 0.32 | 1.89 ± 0.63
60 | Cc1cccc(C)c1NC(=O)CN1CCN(CCCC(c2ccc(F)cc2)c2ccc(F)cc2)CC1 [Lidoflazine] | 95.6 ± 1.3 | 114 ± 3
61 | CCC(C)(C)c1ccc(CC(C)CN2C[C@@H](C)O[C@@H](C)C2)cc1 (stereo partly drawn) [Amorolfine hydrochloride] | 4.45 ± 0.32 | 2.94 ± 0.21
62 | COc1ccc(C[C@@H]2c3cc(OC)c(OC)cc3CC[N@+]2(C)CCC(=O)OCCCCCOC(=O)CC[N@@+]2(C)CCc3cc(OC)c(OC)cc3[C@H]2Cc2ccc(OC)c(OC)c2)cc1OC [Cisatracurium besylate] | 95 ± 1.3 | 94 ± 3.4
63 | CN(c1nccc(=O)[nH]1)C1CCN(c2nc3ccccc3n2Cc2ccc(F)cc2)CC1 [Mizolastine] | 94.5 ± 2.4 | 96 ± 2.6
64 | CCn1cc(C(=O)O)c(=O)c2cnc(N3CCNCC3)nc21 [Pipemidic acid] | 94.4 ± 3.5 | 92.7
